# Results taken from PubChem BioAssay (NCI).
# Compounds without any hit were thinned out: in the full panel of roughly 83,000, 20% have a hit.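 The test compound was applied at a single concentration to cells in 96-well plates for 48 hours, and percent growth was recorded.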 Values without a mark were called inactive. The source made the active and inactive calls. The calls were made as follows: active = growth percent below 10; inactive = the rest.
# Experiments:
# Test in all cases: NCI-60 one-dose screen, 48 h (100 = growth as untreated, 0 = no growth, -100 = all killed)
# [1] = test system: SR leukemia; settings: 10 µM unless noted
# [2] = test system: RPMI-8226 leukemia; settings: 10 µM unless noted
# [3] = test system: OVCAR-8 ovarian; settings: 10 µM unless noted
# [4] = test system: OVCAR-4 ovarian; settings: 10 µM unless noted
# [5] = test system: SK-OV-3 ovarian; settings: 10 µM unless noted
# [6] = test system: IGROV1 ovarian; settings: 10 µM unless noted
# [7] = test system: OVCAR-3 ovarian; settings: 10 µM unless noted
# [8] = test system: HS 578T breast; settings: 10 µM
# [9] = test system: NCI/ADR-RES ovarian; settings: 10 µM unless noted
# [10] = test system: T-47D breast; settings: 10 µM unless noted
# [11] = test system: BT-549 breast; settings: 10 µM unless noted
# [12] = test system: MDA-MB-435 melanoma; settings: 10 µM unless noted
# [13] = test system: SW-620 colon; settings: 10 µM unless noted
# [14] = test system: MCF7 breast; settings: 10 µM unless noted
# [15] = test system: HCT-116 colon; settings: 10 µM unless noted
# [16] = test system: HCC-2998 colon; settings: 10 µM
# [17] = test system: KM12 colon; settings: 10 µM unless noted
# [18] = test system: OVCAR-5 ovarian; settings: 10 µM unless noted
SMILES,growth [1],growth [2],growth [3],growth [4],growth [5],growth [6],growth [7],growth [8],growth [9],growth [10],growth [11],growth [12],growth [13],growth [14],growth [15],growth [16],growth [17],growth [18]
COc1cnc2c(c1)C(=O)c1c-2n(CCCNC2=NCCS2)c(=O)c2cc(Cl)ccc12,2.52% (active),-31.2% (active),-25.1% (active),49.5%,20.9%,-57% (active),-67.9% (active),85.8%,-14.5% (active),32.9%,41.6%,7.73% (active),-79.3% (active),-74.9% (active),-87.8% (active),-35.6% (active),-63.2% (active),
CC/C(=C(/c1ccc(Cl)cc1)c1ccc(OCCN2CCCCC2)cc1)c1ccc(Cl)cc1,5.18% (active),76.3%,81.4%,63.9%,,91.7%,78.7%,,84.9%,43.9%,85.9%,86.4%,65.2%,26.6%,61.3%,89.4%,69.2%,79.9%
CC1(O)CC(c2nc(-c3ccc4ccc(-c5ccccc5)nc4c3)c3c(N)nccn23)C1 (centres undefined),33.9%,31.8%,39%,33.1%,,40.1%,56.6%,,41%,2.62% (active),19.5%,36.3%,35.4%,14.5%,35.3%,48.7%,8.69% (active),41.3%
CCOC(=O)C1=C(C)N=C2Sc3cc(OC(F)(F)F)ccc3N2[C@H]1c1ccccn1,26.2%,33.6%,38%,28.3%,39.9%,39.8%,51.5%,63.5%,38.2%,25.1%,59.4%,51.1%,23.6%,41.3%,24.2%,69.4%,32.3%,
CNC(=O)c1cc(Oc2ccc(NC(=O)Nc3cc(C(C)(C)C)nn3-c3ccc4ncccc4c3)c(F)c2)ccn1,-8.95% (active),0.22% (active),-30.2% (active),-13.6% (active),-13.3% (active),-20.2% (active),1.66% (active),,-23.1% (active),-17.7% (active),-38.2% (active),-88% (active),-0.427% (active),-6.46% (active),-51.8% (active),-31.5% (active),-23.8% (active),
CCN(CC)CCCC(C)Nc1cc(-c2ccc(C(F)(F)F)cc2)c(C#N)c2nc3ccccc3n12 (centres undefined),-17.4% (active),-19.9% (active),11.8%,-27.9% (active),74.3%,26.1%,93.5%,-19.1% (active),32.2%,-8.16% (active),-10.7% (active),-64.8% (active),,14.1%,3.28% (active),16.6%,36.5%,
O=C(Cn1ccc2ccccc21)Nc1ccc(-c2nc3ccccc3s2)cc1,95.5%,100%,105%,103%,102%,73.8%,102%,97.7%,100%,90.6%,105%,104%,106%,38.2%,102%,103%,106%,
O=c1nc2c(-c3nc4ccccc4s3)n[nH]n2c2sc3c(c12)CCCC3,90.6%,94.3%,94%,115%,92.3%,101%,95%,94.3%,96.9%,78.9%,94.1%,110%,100%,89.1%,89.1%,103%,,
CO[C@@H](C(=O)N1Cc2[nH]nc(NC(=O)c3ccc(N4CCN(C)CC4)cc3)c2C1)c1ccccc1,-1.07% (active),44%,5.58% (active),9.35% (active),,-16.1% (active),40.6%,,81.7%,-16.3% (active),-10.8% (active),19.5%,21.5%,17.7%,-35.7% (active),26.4%,-28.7% (active),4.9% (active)
NC1=Nc2ccccc2N(O)N1,105%,107%,104%,99.8%,90.9%,105%,111%,97.3%,103%,87.1%,95%,106%,105%,94.2%,93.3%,91.3%,104%,
Cc1sc2c(c1C)c(=O)nc1c(-c3nc4ccccc4s3)n[nH]n12,88.5%,87.9%,97.9%,99.6%,91.4%,94.2%,98.2%,93.3%,93.7%,85.2%,101%,110%,104%,79.6%,90%,96.3%,98.7%,
CCCCCCCC(=O)SCC/C=C/[C@@H]1CC(=O)NCc2cc(ccn2)C2=N[C@@](C)(CS2)C(=O)N[C@@H](C(C)C)C(=O)O1,14.3%,13.6%,6.26% (active),10.9%,,-8.98% (active),-22.9% (active),,4.18% (active),-6.31% (active),36.4%,-22.1% (active),-1.73% (active),14.1%,-17.2% (active),-67.8% (active),-3.5% (active),2.85% (active)
C[C@H](NC(=O)c1c(N)nn2cccnc12)c1cc2cccc(C#Cc3cnn(C)c3)c2c(=O)n1-c1ccccc1,3.42% (active),4.95% (active),28.1%,31.1%,,-22.7% (active),19.9%,,31.1%,-22.3% (active),2.12% (active),30.9%,13.4%,5.42% (active),1.33% (active),,-14% (active),45.1%
COc1ccc2c(OCc3nnc4ccc(-c5ccccc5)nn34)ccnc2c1,80.9% [2.5 µM],104% [2.5 µM],102% [2.5 µM],100% [2.5 µM],73.3% [2.5 µM],106% [2.5 µM],110% [2.5 µM],,76.3% [2.5 µM],71.1% [2.5 µM],102% [2.5 µM],103% [2.5 µM],109% [2.5 µM],93.4% [2.5 µM],98.4% [2.5 µM],,,
O=C1C=CC2(NN=C(c3ccccc3)N2c2cccc(Cl)c2)C(Cl)=C1 (centres undefined),67.3%,58.6%,76%,70.5%,70.7%,87.1%,84.9%,,89.7%,37.9%,88.5%,86.3%,90.2%,79%,73.4%,105%,78.1%,
CCCNC(=O)c1cn2ncnc(Nc3cc(C(=O)NC4CC4)ccc3C)c2c1C,73.6%,75.9%,77.8%,92.1%,,42.4%,103%,,66.9%,65.3%,103%,89.9%,39%,83.6%,101%,,99.6%,17.6%
COc1ccc(-n2c(=O)c3ccccc3n(Cc3ccc(C(=O)NO)cc3)c2=O)cc1,7.16% (active),12%,-0.914% (active),17.1%,28.3%,14.4%,8.92% (active),56.9%,,5.48% (active),36.2%,-84.2% (active),-27.3% (active),25.9%,-19.9% (active),34%,-32.9% (active),
Cn1cc(-c2[nH]c3cc(NC(=O)[C@H](N)C4CCCCC4)cc4c3c2C=NNC4=O)cn1,-15.7% (active),-18.1% (active),-29.5% (active),20.9%,,-27.4% (active),-13% (active),,49.7%,-9.81% (active),-73.7% (active),-33.9% (active),-31.8% (active),-12.1% (active),-76% (active),32.6%,2.52% (active),13%
